The text below walks through data of PubChem BioAssay AID651819 (National Center for Advancing Translational Sciences (NCATS), 2012).

Among all 360,000 compounds or so, about 1,100 (0.31%) were called active. The sample as a whole holds a higher share of actives than the screen did. Values without a mark were called inactive. Rule as the data show it: active = activity change below about -30%; inactive = the rest.
% is scaled to controls: 0 for no effect and ±100 for the full control effect.

The subject of this test is cytosolic chaperonin (CCT/TRiC complex). The experiment in a line: High-Throughput Screening for Modulators of Cytosolic Chaperonin Activity. The settings on record: purified chaperonin ATPase assay, HTRF ADP detection, 30 min; stronger effect = lower value. The source says:
The eukaryotic chaperonin named TRiC (for TCP-1 ring complex), also called CCT (for chaperonin containing TCP1), is an essential and conserved chaperone required for the folding and activation of 10-15% of the proteins encoded by the human genome. […] Despite its central role in cellular folding, little is known about TRiC mechanism and mode of substrate binding. Currently, no specific TRiC inhibitors are available. Given the early promise of other chaperone-directed inhibitors as cancer therapeutics (e.g. HSP90 inhibitors), inhibitors of TRiC activity may also selectively target transformed cells and have potential use as therapeutics for cancer.
To this end, a miniaturized assay was developed to screen against the Molecular Libraries Small Molecule Repository (MLSMR).
NIH Chemical Genomics Center [NCGC]
NIH Molecular Libraries Probe Centers Network [MLPCN]
Assay Submitter (PI): Judith Frydman, Stanford University
1.5 uL/well TRiC enzyme suspended in buffer (30 mM TRIS pH7.4, 100 mM KCl, 5 mM MgCl2, 1 mM DTT) was added with BioRAPTR FRD dispenser at 40 nM or 20 nM (based on the enzymatic activity of used batches) final concentration to a white solid bottom medium binding 1536-well plate (Greiner Bio-One, Monroe, NC), and quickly spanned down. 23 nl/well of compound solutions in DMSO were added with a pintool transfer (Kalypsis, San Diego, CA) at a single 76 uM final concentration. Next, 1.5 µl/well ATP was dispensed with BioraptR at 10 uM final concentration after which the plates were incubated at 37 deg C for 30 min. HTRF(R) Transcreener(R) ADP (Cisbio US, Bedford, MA) detection reagents were prepared accordingly to the protocol and dispensed into the plate (1.5 uL/well each), incubated for 30 min at ambient temperature. Then, the plates were read using Envision reader with excitation at 330nm and emission at 615nm (Eu(3)-Cryptate donor signal) and 665nm (d2 acceptor signal). The ratio of […] was calculated for each well.
For orientation: Time-resolved FRET reads energy transfer from a long-lived donor to a nearby acceptor.
Consider `O=C1NC(=O)C(C/C=C/c2ccccc2)C(=O)N1`, for which the activity change is -117% (active).
As for `CSC1=NP(=S)(SC)N(C)c2nc3n(c21)CCC3` (stereo not given), the figure is -0.177%; as for `CC(=O)Cc1ccc(OC(C)C)cc1`, -4.19%; as for `CCOC(=O)c1c(C)c(C(=O)N2CCC3(CC2)OCCO3)c(C)n1CC`, -3.47%.
The result for `Cc1ccc(Cn2nnnc2CN2CCC(n3nnc4ccccc43)CC2)cc1` reads -0.0525%; that for `Nc1ccc([N+](=O)[O-])cc1`, -35.1% (active); that for `CC(C)(C)c1ccc(OC(=O)N2CCCCC2)cc1`, -0.84%.
As for `COc1ccc(CCn2c(O)c(C=NC3CC3)c(=O)[nH]c2=O)cc1OC`, the figure is -0.86%; as for `O=C1NC(=O)C(Cc2ccccc2)C(=O)N1`, -0.218%.
Take `COCCNC(=O)CN1C2CCC1CC(O)(c1cccnc1)C2` (stereo not given): the activity change is 0.503%.
